Data reported in PubChem BioAssay (NCATS).
Records with an inconclusive call do not appear. Where a call stands in place of a potency, no number is given. Activity calls are given as the source filed them. The call rests on the fitted dose curve; in most records, active means well fitted inhibition curve with a large enough effect; inconclusive means small, poorly fitted or top-dose-only effect; inactive means flat fitted curve, though single readings scatter.

Assay: P-glycoprotein substrates identified in KB-8-5-11 adenocarcinoma cell line, qHTS therapeutic library screen (AID 1346987); further: nearly all actives have a fitted effect of over 65% in size
Settings: KB-8-5-11 (P-gp overexpressing) viability, CellTiter-Glo, 72 h; series mostly up to 44.5 µM
Summary of the method: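 Compounds are pinned in dose-response onto KB-8-5-11 cells (500 cells/well, colchicine-free medium) and left 72 h at 37 degree C. CellTiter-Glo luminescence then yields AC50 values.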
Potency means the concentration at half of the fitted maximal effect.

Structure (SMILES) | Potency
CCN(CC)C(=O)/C(Cl)=C(\C)OP(=O)(OC)OC | inactive
CN1C(=O)N(c2ccc(C#N)c(C(F)(F)F)c2)C(=O)[C@]1(CO)c1ccccc1 | inactive
COC(=O)N1CCN(C(=O)Cc2ccc(Cl)c(Cl)c2)[C@@H](CN2CCCC2)C1 | inactive
CCCCCCCCOC(=O)c1ccccc1C(=O)OCCCCCCCC | inactive
CO[C@H]1[C@H](O)[C@H](O[C@H]2CC[C@]3(C)C4CC[C@]5(C)[C@H](C6=CC(=O)OC6)CC[C@]5(O)C4CC[C@@H]3C2)O[C@@H](C)[C@@H]1O (some centres undefined) | 0.0563 µM (active)
N#CN | inactive
CCCC(=O)OC(C(Cl)(Cl)Cl)P(=O)(OC)OC (centres undefined) | inactive
Cc1cn(C[C@H](N)C(=O)O)c(=O)n(Cc2cc(-c3ccccc3)sc2C(=O)O)c1=O | inactive
C=C(CO)C(=O)O[C@H]1C/C(C)=C/CC/C(CO)=C/[C@H]2OC(=O)C(=C)[C@H]12 | inactive
CCOP(=O)(OCC)O/C(=C/Cl)c1ccc(Cl)cc1Cl | 10.3 µM (active)
CCCCCCCCCC(=O)O[C@H]1CC[C@H]2[C@@H]3CCC4=CC(=O)CC[C@]4(C)[C@H]3CC[C@]12C | 16.4 µM (active)
Cc1ccccc1-n1c(C)nc2ccccc2c1=O | inactive
FC(F)OC(F)(F)C(F)Cl (centres undefined) | inactive
CN(C)CCCCCCN(C)C (tested in a mixture with another compound) | inactive
CN1CCCC1CCOC(c1cc2nccc(C(=O)O)c2[nH]1)c1ccccc1Cl (centres undefined) | inactive
CC(=O)OC1CN2CCC1CC2 (centres undefined) | inactive
O=C(CCl)c1ccc(Oc2ccc(C(=O)CCl)cc2)cc1 | inactive
Cn1sc(Cl)cc1=O | inactive
C[C@@]12C[C@@H](c3ccoc3)OC(=O)C1CC[C@]1(C)[C@H]2[C@H]2C=C[C@]1(O)C(=O)O2 (some centres undefined) | inactive
CC(Cc1ccccc1)NC=O (centres undefined) | inactive

Structure (SMILES) | Potency
CCC1(c2ccccc2)C(=O)NC(=O)NC1=O | inactive
COC(=O)[C@@H]1[C@H]2CC[C@@H](C[C@H]1OC(=O)c1ccccc1)N2C | inactive
COC(COC(N)=O)C1=C(N2CC2)C(=O)C(C)=C(N2CC2)C1=O (centres undefined) | 6.51 µM (active)
CC(C)=C1CC[C@]23CO[C@H](C2)[C@@](O)(C(=O)O)CCC13 (some centres undefined) | inactive
C[C@]12CCC(=O)C[C@@H]1CC[C@@H]1[C@@H]2CC[C@]2(C)[C@@H](O)CC[C@@H]12 | 8.2 µM (active)
CC(=O)OC1CC(O)C2(C)C(CC(OC(C)=O)C3(C)C2CCC2(C)C(c4ccoc4)C(=O)C4OC423)C1(C)C (centres undefined) | inactive
CCCCCl | inactive
C#CC(C)(O)CC (centres undefined) | inactive
O=C(O)C(Cl)(Cl)Cl | inactive
CN(C)[C@H](Cc1ccccc1)c1ccccc1 | inactive
C=C(C)[C@H]1O[C@H]2CC[C@@]3(C)[C@@](O)(CC[C@H]4[C@@H]5OC(C)(C)[C@H]6C[C@@H]7C(=C)Cc8c(Cl)cc9[nH]c(c5c9c8[C@@]76O)[C@@]43C)[C@]23O[C@@H]3[C@H]1O | inactive
CNC1(c2ccccc2Cl)CCCCC1=O (centres undefined) | inactive
CC1(C)[C@H](C=C(Cl)Cl)[C@H]1C(=O)OCc1c(F)c(F)cc(F)c1F | inactive
CC(C)(C)c1cc(C(C)(C)C)c2c(c1)C(O)(C(F)(F)F)C(=O)O2 (centres undefined) | inactive
CCN1C[C@]2(COC(=O)c3ccccc3N3C(=O)C[C@H](C)C3=O)CC[C@H](OC)[C@@]34[C@@H]5C[C@H]6[C@H](OC)[C@@H]5[C@](O)(C[C@@H]6OC)[C@](O)([C@@H](OC)[C@H]23)[C@@H]14 | inactive
COc1cc(C)[nH]c(=O)c1CNC(=O)c1c(C)n([C@H](C)C2CCOCC2)c2ccccc12 | inactive
CCC/C=C/C=C/C(=O)O[C@H]1/C(=C/C(=O)OC)C[C@H]2C[C@H]([C@@H](C)O)OC(=O)C[C@H](O)C[C@@H]3C[C@H](OC(C)=O)C(C)(C)[C@](O)(C[C@@H]4C/C(=C/C(=O)OC)C[C@H](/C=C/C(C)(C)[C@]1(O)O2)O4)O3 | inactive
CC1=C2C(=O)C3[C@@H](CC=C4C[C@@H](O)CC[C@@]43C)[C@@H]2CC[C@]12O[C@@H]1C[C@H](C)CN[C@H]1[C@H]2C (some centres undefined) | inactive
O=C(CS(=O)C(c1ccccc1)c1ccccc1)NO (centres undefined) | inactive
